Screening results deposited in PubChem BioAssay by The Scripps Research Institute Molecular Screening Center.
Hits are enriched below; roughly 4.1% of the tested compounds scored in any of these assays.
DAX1 inh-1 = inhibitors of human orphan nuclear receptor DAX1 (NR0B1). 340,000 compounds, 0.99% hits. HEK293 Gal4-DAX1 luciferase reporter, luminescence. AID 504766. P51843. inhibition, % at 6.75 µM;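 active = inhibition above the mean over all tested compounds plus 3 SD, cut at about 4.2% in these data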;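 also: inhibition shows as a rise in luminescence from relieved DAX1 repression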
Target sequence (P51843 207-470 limits assumed): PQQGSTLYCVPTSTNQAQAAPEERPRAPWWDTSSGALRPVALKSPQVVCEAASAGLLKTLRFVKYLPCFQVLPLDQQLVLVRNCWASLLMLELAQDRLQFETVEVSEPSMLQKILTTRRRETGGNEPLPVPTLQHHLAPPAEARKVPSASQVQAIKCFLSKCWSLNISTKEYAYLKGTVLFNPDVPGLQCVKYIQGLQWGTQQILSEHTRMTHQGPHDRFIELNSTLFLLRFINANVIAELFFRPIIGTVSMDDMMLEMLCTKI
ssDAF-12 act = activators of S. stercoralis DAF-12 nuclear receptor; HEK293 ssDAF-12/GRIP1 lit1-tk-luc reporter, luminescence; % of 3 µM dafachronic acid response; activation, % at 6.8 µM; 370,000 compounds, 1% hits; AID 652126;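 active = activation above the mean over all tested compounds plus 3 SD, cut at about 0.9% in these data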
DAX1 inh-2 = blocks DAX1 repression of SF-1 activated StAR promoter. HEK293T StAR-luciferase reporter, SF-1/DAX-1 repression relief. inhibition, % at 6.8 µM. 370,000 compounds, 1.1% hits;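 active = inhibition above the mean over all tested compounds plus 3 SD, cut at about 3.6% in these data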;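 also: higher inhibition means more luminescence from relief of DAX-1 repression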
hgDAF-12 ag = agonists of H. glycines DAF-12 nuclear receptor | HEK293 GAL4-hgDAF12 UAS-luciferase reporter, agonist luminescence; normalized to butyrate control | activation, % at 6.8 µM | 370,000 compounds, 1.8% hits;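 active = activation above a cutoff set at the mean of all screened compounds plus 3 SD, cut at about 10% in these data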
hcDAF-12 act = activates DAF-12 receptor from parasite H. contortus; activation, % at 6.8 µM; HEK293 hcDAF-12 lit1-tk-luc reporter, luminescence; 0% DMSO, 100% Δ7-dafachronic acid; 370,000 compounds, 1.4% hits; AID 652067;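 active = activation above the mean of all tested compounds plus 3 SD, cut at about 5.5% in these data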
Hits are given with their value; - = inactive; . = no result given.

SMILES	DAX1 inh-1	ssDAF-12 act	DAX1 inh-2	hgDAF-12 ag	hcDAF-12 act
CC(=O)c1c(C)[nH]c(C(=O)Nc2nccs2)c1C	-	-	-	12	-
COc1ccc(NC(=O)c2cc(-c3ccco3)on2)c(OC)c1	-	-	-	-	-
Cc1cc(C(=O)CSc2nn(-c3ccccc3)c(=S)s2)c(C)n1Cc1ccco1	-	-	-	-	-
CNC(=O)c1cn2c3c(ccc(Cl)c3c1=O)OC(C)C2 (configuration not stated)	-	-	-	-	-
O=C(CSc1ccc(F)cc1)Nc1ccccc1Br	-	-	-	-	-
Cc1ccc2cc3cc(C(=O)N4CCCCC4C)oc3nc2c1 (configuration not stated)	-	1.0	4.2	12	5.9
O=C(NCCCn1cccn1)c1cc(COc2ccccc2)on1	4.2	-	-	-	-
COc1ccc(NC(=O)COC(=O)CC2CCCCC2)cc1	-	-	-	-	-
CCCCCCC12Cc3cc(OC)c(OC)cc3C(O1)C1=C(O2)C(C)(C)CCC1=O (configuration not stated)	.	-	-	-	-
Cc1ccc(Cl)cc1NC(=O)CCC(=O)O	5.0	-	-	-	-
CN(C(=O)c1cccc(NC(=O)Cc2ccc(NC(=O)C3CCCN(C(=O)C4CCC4)C3)cc2)c1)C1CCC1 (configuration not stated)	-	1.3	-	-	-
C=CCN1C(=O)c2ccc(C(=O)N3CCN(S(=O)(=O)c4ccc(C(C)C)cc4)CC3)cc2C1=O	4.4	-	-	-	-
Cn1c(SCC(=O)NCCN2CCCCC2)nc2cccnc21	.	-	-	-	-
CCOc1ccc(N2C(=O)c3ccccc3NC2(C)CC)cc1 (configuration not stated)	-	-	3.7	12.1	-
COCCNc1cnn(-c2ccccc2)c(=O)c1Cl	4.9	-	-	-	-
CCCCn1c(N)c(N(CC(C)C)C(=O)c2cc(Cl)nc3ccccc23)c(=O)[nH]c1=O	-	1.1	-	-	-
CCc1ccc(-c2csc(NC(=O)C3=COCCO3)n2)cc1	-	-	4.2	-	-
COC[C@H]1CCCN1c1cccc2c1S(=O)(=O)N(C1CC1)CCCO2	.	-	-	-	-
Fc1cccc(Cc2c(-c3ccccc3)nc3c4ccccc4ccn23)c1	.	1.4	-	-	-
O=C(Nc1cccc(F)c1)Nc1ccc2c(c1)CCC2	-	-	-	-	-
O=C(NCc1ccccn1)c1ccc(-c2ccccc2)cc1	-	-	-	-	-
c1ccc2c(c1)Cn1nc(Cc3nc4c(s3)CCCC4)nc1-2	4.4	-	-	-	5.7
Cc1nc(NC(=S)NC(=O)c2cccs2)ccc1Br	-	1.3	-	-	-
COc1ccc(NC(=O)c2cc(C3CC3)on2)c(OC)c1	-	1.1	-	-	-
CC(=O)NCCN=C(C)c1sc2ccccc2c1O	-	-	-	-	-
SMILES	DAX1 inh-1	ssDAF-12 act	DAX1 inh-2	hgDAF-12 ag	hcDAF-12 act
COc1ccc(CNC(=O)Cn2nc([N+](=O)[O-])cc2C)cc1	-	-	-	-	-
O=C(CCNc1ccc(Cc2ccncc2)cc1)c1ccc([N+](=O)[O-])cc1	-	11	-	-	-
Cc1cc2nc(C3CCCCC3)c(Cc3ccsc3)n2c(C)c1Br	.	-	-	-	-
Cc1ccccc1CS(=O)(=O)Cc1ccc(C(=O)Nc2ccccc2C)o1	.	-	-	-	-
COc1ccc(S(=O)(=O)N2CCN(C(=O)CN3C(=O)NC(C)(c4ccc5ccccc5c4)C3=O)CC2)cc1 (configuration not stated)	-	-	-	-	-
COc1ccc(Cn2ccc3ccc(-c4ccc5ccn(C(=O)c6cccc(OC)c6)c5c4)cc32)cc1	.	-	-	-	-
COc1cc(NC(=O)CC(C)C)ccc1NC(=O)c1ccco1	4.4	-	-	-	-
CCCCNc1cc(=O)n(C)c(=O)[nH]1	8.1	-	-	-	-
CC(=O)c1cc(-c2ccc(-c3ccccc3)c(F)c2)c(=O)n2c1CCC2	.	-	-	-	-
O=C(O)c1cccc2c1-c1ccccc1/C2=N\Nc1ccccc1	5.4	-	-	-	-
OC(c1ccc(F)c(F)c1)c1nc(-c2cccc3cccnc23)cs1 (configuration not stated)	.	-	-	-	-
Cc1ccccc1CN1CCCCC(NC(=O)C2CCC2)C1=O (configuration not stated)	.	1.9	-	-	-
Cc1ccc(SCc2cc(=O)[nH]c(Nc3nc(C)c4ccccc4n3)n2)cc1	-	-	-	-	6.1
O=C(O)CCCNC(=O)CCn1nnc2ccccc2c1=O	-	-	-	-	-
CCSc1nnc(NC(=O)c2cccc(OCc3c(C)noc3C)c2)s1	-	-	-	-	-
COc1ccccc1CC(=O)O/N=C(\N)c1ccccn1	-	-	-	-	-
CN(C)S(=O)(=O)c1cccc(-c2nn(-c3ccccc3)cc2/C=C(\C#N)c2nc3ccccc3[nH]2)c1	-	-	-	-	-
Cc1ccc(O)c(NC(=O)c2cc(-c3ccccc3)on2)c1	4.9	-	-	-	-
CNc1nc2c(-c3ccc(Cl)cc3)nnn2c2ccccc12	-	-	-	-	-
COc1cccc(NC(=O)c2ccc(OC(F)(F)F)cc2)c1	-	-	-	11.2	-
CCCCc1ccc(NC(=O)C2CCCO2)cc1 (configuration not stated)	-	-	-	11	-
CCC[C@H]1[C@@H](N(C)Cc2ccccc2)CC[C@@]23CCCN2C(=O)CCC[C@@H]13	.	-	.	-	-
Cc1cc(C(=O)OCc2nc3ccccc3s2)c(C)o1	-	-	-	-	-
CCCCNC(=O)C[C@@H]1C(=O)N(Cc2ccc(OC)cc2)/C2=C/CCCCC[C@@]21C(=O)OCC	.	-	-	-	-
CN1CCN(c2ccc(Cl)cc2NC(=O)/C=C/c2ccc(F)cc2)CC1	5.7	-	-	-	-
SMILES	DAX1 inh-1	ssDAF-12 act	DAX1 inh-2	hgDAF-12 ag	hcDAF-12 act
Cn1c(-c2ccc(F)cc2)cnc1SCC(=O)N1CCCCC1	-	-	-	12.5	-
CC(=O)c1ccc(NC(=O)CN2C(=O)/C(=C/C=C/c3ccccc3)SC2=S)cc1	-	-	-	-	6.5
COC(=O)[C@]12C[C@H](CC(=O)NCCc3ccccc3OC)C(=O)N(Cc3ccco3)C1=C[C@H](C(C)(C)C)O[C@@H]2C	.	-	-	-	-
CCOC(=O)c1c(CN2CCC(C)CC2)n(C)c2cc(Br)c(OC)cc12	4.9	-	-	-	-
COC(=O)[C@@]12C[C@@H](CC(=O)NCc3ccccc3)C(=O)N(Cc3ccc4c(c3)OCO4)C1=CCC(C)(C)C2	.	-	-	-	-
COc1ccccc1OCC(=O)Nc1ccncc1	-	-	-	-	-
COc1ccc(NC(=O)O/N=C/c2ccncc2)cc1	4.6	-	-	-	-
CCOc1ccc(-c2cc(C(=O)OC)c3n(c2=O)CCC3)cc1	.	-	-	-	-
